The panel holds about 79,000 compounds, 15% with a hit somewhere; the sample as a whole holds those more often. Activity calls are given as the source filed them. Rule as the data show it: active = growth inhibition above about 70%; inactive = the rest.
How the values were obtained:
[1] = NCI Yeast Anticancer Drug Screen. Data for the mec2-1 strain (AID 157); details: S. cerevisiae mec2-1 strain, at 50.0 µM, hits give high values
Outline: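 Growth inhibition is read against vehicle-treated controls after compound exposure of the mec2-1 yeast strain, which is defective in DNA damage repair or cell cycle control.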

[2] = NCI Yeast Anticancer Drug Screen. Data for the sgs1 mgt1 strain (AID 161);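 also: 0% = growth of cultures given vehicle only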; details: S. cerevisiae sgs1 mgt1 strain, at 50.0 µM, hits give high values
Outline: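 Percent growth inhibition was derived by comparing compound-exposed mutant yeast with vehicle-exposed cultures. The strain carries alterations in DNA damage repair.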

[3] = NCI Yeast Anticancer Drug Screen. Data for the cln2 rad14 strain (AID 165);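 also: 0% = growth equal to vehicle treated cultures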; details: S. cerevisiae cln2 rad14 strain, at 50.0 µM, hits give high values
Outline: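 Growth inhibition, relative to vehicle-treated controls, is the read-out. The test organism is a yeast strain with defined genetic alterations, cln2 rad14.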

[4] = NCI Yeast Anticancer Drug Screen. Data for the bub3 strain (AID 167); details: S. cerevisiae bub3 mutant strain, at 50.0 µM, hits give high values
Outline: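 Inhibition values come from growth of compound-treated mutant yeast normalised to vehicle-treated controls.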

[5] = NCI Yeast Anticancer Drug Screen. Data for the mlh1 rad18 strain (AID 175); details: S. cerevisiae mlh1 rad18 strain growth inhibition; at 50.0 µM; hits give high values
Outline: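 Cells of a genetically altered yeast strain, deficient in DNA damage repair, were treated with compound. Their growth was then compared with that of vehicle-treated cultures to give inhibition.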

Measured: growth inhibition

COC1CC2CC1C1COCC21 (configuration not stated)
inactive: [1] -4.05% | [2] -19.9% | [3] -12.4% | [4] -12.4% | [5] -7.6%

CCOC(=O)COc1c(C)cccc1C
inactive: [1] 5.45% | [2] -2.5% | [3] 14.8% | [4] 32.5% | [5] 12.5%

O=C(O)c1cc(C2CCCC2)nc2ccccc12
inactive: [1] 17% | [2] -5.25% | [3] -6% | [4] -13.2% | [5] 6.85%

NC(=O)Nc1ccc2[nH]c(=O)c3ccccc3c2c1
inactive: [1] -3.35% | [2] 17.2% | [3] 0.6% | [4] -7.15% | [5] 1.45%

C(=C1\CCC/C(=C/c2ccccc2)C1=NNc1ccccc1)/c1ccccc1
inactive: [1] 2.35% | [2] 6.45% | [3] 18.1% | [4] 11% | [5] 24.1%

O=C(O)c1cc(=O)[nH]c(=O)[nH]1
inactive: [1] 0.05% | [2] -14.9% | [3] 7.05% | [4] -6.5% | [5] -21.2%

CN(C)CCN1CCCN(C)CC1
inactive: [1] -13.8% | [2] -4.25% | [3] -17.2% | [4] -25.3% | [5] 5.4%

COc1ccc(S(=O)(=O)Oc2ccc(Cl)cc2)cc1
inactive: [1] 11.6% | [2] 18.1% | [3] -234% | [4] 42.5% | [5] 9.05%

CCC(c1ccc(OC)cc1)c1cc2c(cc1OCCO)OCO2 (configuration not stated)
inactive: [1] 66.3% | [3] 67.7% | [4] 58.1%
active: [2] 81.7% | [5] 96.3%

C[N+](C)(C)CCC(=O)N1C/C(=C\c2ccccc2)C(=O)/C(=C/c2ccccc2)C1
inactive: [1] -15.2% | [2] -34.1% | [3] 8.75% | [4] -15.7% | [5] -34.8%

Cc1c(Cl)cc(Cl)c(N)c1Cl
inactive: [1] -13.7% | [2] -18% | [3] -5.3% | [4] -16.1% | [5] -15.2%

CC[P+](C)(C)c1ccccc1
inactive: [1] -0.8% | [2] 2.1% | [3] 7.55% | [4] 11.7% | [5] 2.75%

COc1cc2c3c(c1)nc(C)n3C(=O)C(c1ccccc1)S2 (configuration not stated)
inactive: [1] -5.3% | [2] -26.3% | [3] 4.1% | [4] 21.6% | [5] -23.6%

Nc1nnc2nc(CC(=O)Cc3ccccc3)c(CC(=O)Cc3ccccc3)nn12
inactive: [1] -5.55% | [2] 11.2% | [3] -17.9% | [4] 10.7% | [5] 9.35%

CC(C)(C)OC(=O)c1ccc(NCc2cc(O)ccc2O)cc1
active: [1] 89% | [2] 90.8% | [3] 90.3% | [4] 88.5% | [5] 87.1%

C=C[Si](Cl)(Cl)c1ccccc1
inactive: [1] -2.45% | [2] 1.65% | [3] -0.15% | [4] 6.5% | [5] 11.2%

CCCCCCCCCCN(CCCCCCCCCC)C(C)C(O)c1ccc2cc(Br)c3ccccc3c2c1 (configuration not stated)
inactive: [1] -13.2% | [2] -15.8% | [3] -16.9% | [4] -12.5% | [5] -14.3%

O=C(NCc1ccccc1)C1CCN(Cc2c[nH]c3ccccc23)CC1
inactive: [1] -4.4% | [2] 3.15% | [4] 1.7% | [5] 28.7%

O=C1NNC2(C(=O)N1)c1ccccc1-c1ccccc12
inactive: [1] -19.5% | [2] 28.1% | [3] 24.9% | [4] 1.65% | [5] 15.2%

CC(=O)OCC1OC(n2c(-c3ccc(Cl)cc3)cc(-c3ccccc3)c(C#N)c2=S)C(OC(C)=O)C(OC(C)=O)C1OC(C)=O (configuration not stated)
inactive: [1] -9.25% | [2] 6.5% | [3] 2.8% | [4] 17.8% | [5] 14.2%

CCC(CC)COC(=O)CC(C)=O
active: [3] 86.8%
inactive: [1] 52.9% | [2] 6.9% | [4] 28.2% | [5] 33.4%

COC(=O)c1cc(C(=O)OC)c(C/C(=N/NC(N)=S)C(=O)Nc2ccc(Cl)c(Cl)c2)nc1C/C(=N/NC(N)=S)C(=O)Nc1ccc(Cl)c(Cl)c1
inactive: [1] 14.9% | [2] 7.1% | [3] 34.2% | [4] 32.7% | [5] 44%

CCCOC(=O)c1ccc(Cl)c(Cl)c1
inactive: [1] 7.85% | [2] 2.5% | [3] -58.2% | [4] -6.15% | [5] 5.9%

Cc1cc2c(=O)cc(-c3ccncc3)oc2c(C(=O)O)c1C
inactive: [1] 0.2% | [2] -10.3% | [3] 20.5% | [4] 26.9% | [5] -5.5%

CSc1nc(N(C)C)c2[nH]c(C)nc2n1
inactive: [1] 9.5% | [2] -6.55% | [3] 36.6% | [4] 10.6% | [5] 31.6%

COCCNC(C)=O
inactive: [1] 0.7% | [2] 12% | [3] -17.1% | [4] -11.2% | [5] 3.7%

COc1ccccc1OCC(O)CO (configuration not stated)
inactive: [1] -22.9% | [2] -14.8% | [3] 7.7% | [4] -10.9% | [5] 10.5%

CNCCNc1ncc([N+](=O)[O-])s1
inactive: [1] -9.1% | [2] -37.6% | [3] -25.1% | [4] -43% | [5] -32.5%

CCOC(=O)C1=C(C)NC(C)=C(C(=O)OCC)C1
inactive: [1] -5.8% | [2] -1.5% | [3] -41.1% | [4] 31.1% | [5] 13.5%

CO/C(N)=C(\C#N)N=Cc1ccco1
inactive: [1] -22.4% | [2] -4.65% | [3] 11.8% | [4] -4.55% | [5] 9.3%

COC(=O)c1ccc(/C2=c3\cc/c([n-]3)=C(\c3ccc(C(=O)OC)cc3)c3ccc([n-]3)/C(c3ccc(C(=O)OC)cc3)=c3/cc/c([n-]3)=C(\c3ccc(C(=O)OC)cc3)c3ccc2[n-]3)cc1.[Mn]
inactive: [1] 23.1% | [3] -3.65% | [4] -4.55% | [5] 53.7%

CNc1ccc(Cl)cc1S(=O)(=O)c1ccccc1[N+](=O)[O-]
inactive: [1] 16.4% | [2] 24.8% | [3] 23.3% | [4] 5.65% | [5] -7.05%

Nc1cccc2ccc(Cl)nc12
inactive: [1] 19.4% | [2] 14.2% | [3] 9.7% | [4] 16.3% | [5] -5%

CN(C)CCNC(=O)c1ccc(C(=O)NCCN(C)C)c2c(C(=O)NCCN(C)C)ccc(C(=O)NCCN(C)C)c12
inactive: [1] 41.3% | [2] 37.2% | [3] 54.7% | [4] 4.5% | [5] 8.5%

Cc1cc(Cl)ccc1NC(=O)C1C(=O)C(=O)N(c2ccc(Cl)cc2C)C1=O (configuration not stated)
inactive: [1] -2.3% | [2] 14.8% | [3] 13.4% | [4] -18.2% | [5] 17.2%

COc1ccc2[nH]c3c4c(ccc3c2c1)C(=O)C=CC4=O
inactive: [1] 18.3% | [2] 12% | [3] -1.05% | [4] 9.45% | [5] 17.6%

O=c1ccn2c(n1)OC1CC2OC1COC(c1ccccc1)(c1ccccc1)c1ccccc1 (configuration not stated)
inactive: [2] 12.2% | [3] -17.4% | [4] 3.6% | [5] 10.3%
